Data on 19 compounds can be found in PubChem BioAssay AID651640 (Broad Institute, 2012).

Structures are written as SMILES. The whole screen tested about 350,000 compounds, of which about 6,000 (1.7%) were called active. Roughly 5% stayed inconclusive and do not appear here. The sample holds actives, similar compounds and a random draw of the others, so the mix is not that of the screen. No stated cut-off is given here; in the data, active means CPE inhibition above about 20% (passing the limit was not always enough); inconclusive means no clear call, values can overlap the other calls; tested in BHK-21 cells.

The test can be described thus: protection of cells from dengue 2 killing – plate reader, single concentration, primary screen (AID 651640).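 Further: 0% = median of neutral control wells and 100% = median of positive control wells.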 The conditions noted are these: DENV2-infected cells, cytopathic effect rescue, at 9.99 µM, active compounds read high. In general terms: Protection from cytopathic effect is a common read-out in antiviral testing.
Take `C[C@H](CO)N1C[C@H](C)[C@H](CN(C)Cc2cccnc2)Oc2ncc(C3=CCCC3)cc2C1=O`: the CPE inhibition was -1.52% (inactive).

For `C[C@@H]1CCCCO[C@H](CN(C)S(=O)(=O)c2cccs2)[C@H](C)CN([C@@H](C)CO)C(=O)c2cc(NS(=O)(=O)c3cccs3)ccc2O1`, the CPE inhibition was -8.04% (inactive).

In the case of `O=C(C[C@@H]1C[C@@H]2c3cc(NS(=O)(=O)c4ccccc4)ccc3O[C@@H]2[C@@H](CO)O1)NC1CCCCC1`, the CPE inhibition was 9.22% (inactive).

`O=C(C[C@H]1C[C@H](C(=O)N2CCOCC2)[C@@]2(CCC3CCCC3)c3[nH]c4ccc(Cl)cc4c3CCN2C1=O)NCc1ccco1`: the CPE inhibition is 88.4% (active).

On to `O=C(CN1CCN(c2ccccc2)CC1)Nc1ccc(F)cc1`, for which the CPE inhibition was -6.81% (inactive).

On to `COCc1cn(CC[C@@H]2CC[C@@H](NC(=O)Nc3ccc(C(F)(F)F)cc3)[C@H](CO)O2)nn1`, for which the CPE inhibition was 2.57% (inactive).

Regarding `C[C@@H]1CN([C@H](C)CO)C(=O)c2cc(NS(=O)(=O)c3cccs3)ccc2O[C@@H](C)CCCCO[C@@H]1CN(C)S(=O)(=O)c1ccc(Cl)cc1`, the CPE inhibition is 22.8% (active).

For the compound `C[C@@H]1CCCCO[C@@H](CN(C)Cc2ccc(C(=O)O)cc2)[C@H](C)CN([C@H](C)CO)C(=O)c2cc(NC(=O)Nc3ccc(F)cc3)ccc2O1`, the CPE inhibition is 4.69% (inactive).

As to `CCCc1cc(=O)oc2cc(OCC(=O)Nc3ccc(CN4CCOCC4)cc3)c(Cl)cc12`, the CPE inhibition was 2.98% (inactive).

As for `CC(C)(C)OC(=O)C[C@@H]1C/C=C\C[C@@H](CC(=O)N[C@H](CO)Cc2ccccc2)C(=O)NCCOC1=O`, the CPE inhibition was -7.88% (inactive).

`O=C(NCc1ccccc1)C1CNCC(C(=O)NCc2ccccc2)C1` (stereo not given): the CPE inhibition is -5.52% (inactive).

Take `CCC(=O)N(C)C[C@H]1Oc2cc(C#CCOC)ccc2S(=O)(=O)N([C@H](C)CO)C[C@H]1C`: the CPE inhibition is 77.3% (active).

As for `C[C@@H]1CN([C@@H](C)CO)C(=O)c2cc(-c3cncnc3)cnc2O[C@@H]1CN(C)C(=O)c1ccccc1F`, the CPE inhibition is 16.7% (inactive).

In the case of `C[C@@H]1CN([C@@H](C)CO)C(=O)Cc2cc(NC(=O)CCCCCC(=O)Nc3ccccc3N)ccc2O[C@H]1CN(C)Cc1ccc(Cl)c(Cl)c1`, the CPE inhibition is 35.5% (active).

As for `Cc1cc(C(=O)NNC(=O)c2ccccc2O)c(C)o1`, the CPE inhibition was -2.62% (inactive).

For `C[C@@H]1CCCCO[C@@H](CN(C)C(=O)NC2CCCCC2)[C@@H](C)CN([C@H](C)CO)C(=O)c2cc(NC(=O)CCC(F)(F)F)ccc2O1`, the CPE inhibition was -1.91% (inactive).

For the compound `O=C([C@H]1[C@H](CO)[C@H]2Cn3c(ccc(C4=CCCC4)c3=O)[C@@H]1N2C(=O)c1ccncc1)N1CCCCC1`, the CPE inhibition was -10.6% (inactive).

In the case of `C[C@@H]1CN([C@H](C)CO)C(=O)Cc2cc(NC(=O)CCN3CCOCC3)ccc2O[C@H]1CN(C)CC1CC1`, the CPE inhibition is -0.438% (inactive).

Consider `CCOc1ccccc1Nc1ccc(C(=O)O)cc1[N+](=O)[O-]`, for which the CPE inhibition is 2.94% (inactive).
